Structures are written as SMILES. Records with an inconclusive call do not appear. Activity calls are given as the source filed them. Unless noted, calls come from the whole dose curve.

A short description of test [1]: Nuclear factor erythroid 2-related factor 2/antioxidant responsive element (Nrf2/ARE) small molecule agonists: qHTS cell viability counter screen in human keratinocytes (AID 1919968; active = well fitted curve in the direction sought with a large enough effect in the repeat runs; an effect the other way counts as inactive or inconclusive; note: nearly all actives have a fitted effect of over 55% in size). A digest of the protocol: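 After a 5 h attachment period, ARE-reporter keratinocytes were dosed with compounds in DMSO and then cultured 23 h at 37 C. Cell viability came from CellTiter-Fluor signal read after a further 1 h.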

Test [2] is described as follows: Nuclear factor erythroid 2-related factor 2/antioxidant responsive element (Nrf2/ARE) small molecule agonists: luciferase reporter gene qHTS assay in human keratinocytes (AID 1919969). Note: nearly all actives have a fitted effect of over 35% in size. A general note: A reporter such as luciferase makes a cellular process visible.
In test [3] the target is Gonadotropin-releasing hormone receptor (Homo sapiens) (UniProt P30968). Put plainly: Human gonadotropin-releasing hormone receptor (GnRHR) small molecule agonists, calcium flux assay in GnRHR-HEK293 cells (AID 1920063). Note: nearly all actives have a fitted effect of over 35% in size. Note: potency is the fitted concentration of half-maximal effect. A digest of the protocol:
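We seeded human GnRHR-expressing HEK293 cells for 18 hours, loaded them with calcium dye for an hour at 37 C, added test compounds, and recorded fluorescence intensity kinetically for three minutes.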
(Calcium flux is commonly read through the fluorescence of an indicator in the cells.)

In test [4] the target is KiSS-1 receptor (Homo sapiens) (UniProt Q969F8). Put plainly: Human kisspeptin (KISS1R) small molecule agonists, calcium flux assay in KISS1R-HEK293 cells (AID 1920064; active = well fitted curve in the direction sought with a large enough effect in the repeat runs; an effect the other way counts as inactive or inconclusive). In outline: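 Kinetic calcium assay, 1 s sampling over 3 min at Ex/Em 480/540, in HEK293 cells engineered with human KISS1R; compounds delivered in DMSO after 1 h dye loading.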
The nature of test [5]: G protein-coupled receptor (GPCR) small molecule agonists, calcium flux assay: HEK293 wild type cell line counter screen (AID 1920065). In outline: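 Calcium-sensitive dye, loaded 1 h at 37 C into cells cultured 18 h, reports compound-evoked calcium release as fluorescence (Ex/Em 480/540), measured over 3 min. Agonist mode; 15-point titrations, triplicate.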
The nature of test [6]: p53 small molecule agonists, cell-based qHTS assay with human liver microsomes (AID 1963577).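 Note: p53 response element beta-lactamase reporter cells with liver microsomes plus NADPH.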 In outline: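 With metabolic activation: human liver microsomes (0.5 mg/mL final) plus NADPH (0.5 mg/mL final) added alongside compounds to p53RE-bla cells; 16 h 37 C exposure; beta-lactamase read by LiveBLAzer fluorescence.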
On the technique in general: qHTS replaces the single test concentration by a dilution series.

The nature of test [7]: p53 small molecule agonists, cell-based qHTS assay with rat liver microsomes (AID 1963578). A digest of the protocol:
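Metabolic activation by rat liver microsomes and NADPH, each 0.5 mg/mL final, added right after compounds to p53RE-bla reporter cells (4,000/well, plated 5 h earlier). 16 h at 37 C, then LiveBLAzer substrate for 2 h at room temperature in the dark; fluorescence read-out.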

A short description of test [8]: p53 small molecule agonists, cell-based qHTS assay with human liver microsomes: qHTS cell viability counter screen (AID 1963579). Note: nearly all actives have a fitted effect of over 45% in size. A digest of the protocol:
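Metabolic activation used human liver microsomes and NADPH, both 0.5 mg/mL final, over 16 hours at 37 C on p53RE-bla cells (4,000/well). Cytotoxicity measured by CellTiter-Glo luminescence, 30 min at room temperature.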

A short description of test [9]: p53 small molecule agonists, cell-based qHTS assay with rat liver microsomes: qHTS cell viability counter screen (AID 1963580). Note: nearly all actives have a fitted effect of over 45% in size. A digest of the protocol:
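Intracellular ATP, by CellTiter-Glo luminescence, defines viability. HCT-116 p53RE-bla cells, 4,000 per well, were compound-treated in the presence of rat liver microsomes and NADPH for 16 h at 37 C.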

Test [10] is described as follows: p53 small molecule agonists, cell-based qHTS assay: qHTS cell viability counter screen (AID 1963581). Note: nearly all actives have a fitted effect of over 45% in size. In outline: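 Following 5 h attachment, HCT-116 p53RE-bla cells took up compound for 16 h at 37 C; the reporter was read with B/G FRET substrate (2 h RT), and viability then via CellTiter-Glo ATP luminescence.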
A short description of test [11]: p53 small molecule agonists, cell-based qHTS assay (AID 1963582; active = well fitted activation curve with a large enough effect in the signal ratio in the repeat runs, not every such curve was filed as active; the % refers to the signal ratio). A digest of the protocol: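 In this cell-based concentration-response screen, a p53 response element drives beta-lactamase; cells received DMSO-borne compounds after 5 h culture and were incubated a further 16 h before FRET substrate development.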
Test [12] addresses 5-hydroxytryptamine receptor 2A (Homo sapiens) (UniProt P28223). Put plainly: 5-hydroxytryptamine receptor 2A (HTR2A) small molecule antagonists, cell-based qHTS assay (AID 1963586). Note: nearly all actives have a fitted effect of over 45% in size. In outline: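 Antagonist-mode intracellular calcium assay: DOI (4 nM) added after 5 min compound pre-incubation at room temperature to dye-loaded HTR2A-CHO cells. Fluorescence followed for 3 min, sampled every second.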

For test [13] the target is unchanged. Put plainly: 5-hydroxytryptamine receptor 2A (HTR2A) small molecule agonists, cell-based qHTS assay (AID 1963587). Note: nearly all actives have a fitted effect of over 30% in size. A digest of the protocol:
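Kinetic calcium-flux fluorescence (2 min, 1 sec intervals) after compound addition in agonist mode. HTR2A-CHO cells were cultured 18 h, then dye-loaded 1 h at 37 C.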

Test [14] concerns the target Muscarinic acetylcholine receptor M1 (Homo sapiens) (UniProt P11229). Put plainly: Cholinergic receptor muscarinic 1 (CHRM1) small molecule antagonists, cell-based qHTS assay (AID 1963588). Note: nearly all actives have a fitted effect of over 40% in size. In outline: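 CHRM1-CHO calcium-flux assay, antagonist mode. Cells were seeded 18 h, dye-loaded 1 h at 37 C and given compound for 5 min at RT, then acetylcholine was added at 50nM. FDSS fluorescence was read 3 min; 15 concentrations, three runs.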

The target is the same in test [15]. Put plainly: Cholinergic receptor muscarinic 1 (CHRM1) small molecule agonists, cell-based qHTS assay (AID 1963589). Note: nearly all actives have a fitted effect of over 35% in size. Note: potency is the fitted concentration of half-maximal effect. A digest of the protocol: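 Measures agonist-induced intracellular calcium rise. Stable human CHRM1 CHO line, 1 h dye load at 37 C, compounds from DMSO, kinetic fluorescence read.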
A short description of test [16]: cAMP Responsive Elements (CRE) small molecule agonists, cell-based qHTS assay (AID 1963590). In outline: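 A CRE-responsive beta-lactamase reporter in HEK 293T cells was used. Treatment ran 3 h at 37 C; detection used LiveBLAzer B/G FRET substrate for 2 h at room temperature.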
A short description of test [17]: cAMP Responsive Elements (CRE) small molecule antagonists, cell-based qHTS assay (AID 1963591; active = well fitted inhibition curve with a large enough effect in the signal ratio in the repeat runs, not every such curve was filed as active; the % refers to the signal ratio). In outline: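 HEK293T cells carrying a CRE-driven beta-lactamase reporter receive compound and NKH477 (0.25 uM final) for 3 h. Fluorescence from LiveBLAzer B/G FRET substrate is read after 2 h at room temperature.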
The target in test [18] is D(2) dopamine receptor (Homo sapiens) (UniProt P14416). Put plainly: Dopamine D2 receptor (DRD2) small molecule antagonists, cell-based qHTS assay (AID 1963595; active = well fitted inhibition curve with a large enough effect in the signal ratio in the repeat runs, with a control signal flat; the % refers to the signal ratio). In outline: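 HEK293 cells stably expressing DRD2, preincubated with 0.1 mM Ro20-1724 and compounds 10 min, were stimulated with 200 nM NKH477 plus 12 nM quinpirole for 30 min at room temperature; cAMP measured by HTRF (665/620 nm).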

Test [19] has the same target. Put plainly: Dopamine D2 receptor (DRD2) small molecule agonists, cell-based qHTS assay (AID 1963594). Note: nearly all actives have a fitted effect of over 35% in size. In outline: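 cAMP accumulation in DRD2-HEK293 cells measured by HTRF after 1 h detection; compounds added 10 min before NKH477 (200nM […]) forskolin-analogue stimulation, 30 min at room temperature, with Ro20-1724 present at 0.1 mM final.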
For test [20], the target named is Beta-2 adrenergic receptor (Homo sapiens) (UniProt P07550). Put plainly: Adrenergic beta2 receptor (ADRB2) small molecule antagonists, cell-based qHTS assay (AID 1963592). Note: series mostly up to about 92 µM; nearly all actives have a fitted effect of over 50% in size. In outline: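 Cells (CHO, stable ADRB2 overexpression) incubated 18-20hr at 37C; compounds added from DMSO; agonist mix (1nM isoproterenol, 100uM IBMX, 25uM Ro-20-1724) added; 0.5hr RT; d2-cAMP and anti-cAMP-cryptate added; 1hr RT; 665/615 nm read.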
Chain of Beta-2 adrenergic receptor (Homo sapiens) (P07550 whole entry, looked up): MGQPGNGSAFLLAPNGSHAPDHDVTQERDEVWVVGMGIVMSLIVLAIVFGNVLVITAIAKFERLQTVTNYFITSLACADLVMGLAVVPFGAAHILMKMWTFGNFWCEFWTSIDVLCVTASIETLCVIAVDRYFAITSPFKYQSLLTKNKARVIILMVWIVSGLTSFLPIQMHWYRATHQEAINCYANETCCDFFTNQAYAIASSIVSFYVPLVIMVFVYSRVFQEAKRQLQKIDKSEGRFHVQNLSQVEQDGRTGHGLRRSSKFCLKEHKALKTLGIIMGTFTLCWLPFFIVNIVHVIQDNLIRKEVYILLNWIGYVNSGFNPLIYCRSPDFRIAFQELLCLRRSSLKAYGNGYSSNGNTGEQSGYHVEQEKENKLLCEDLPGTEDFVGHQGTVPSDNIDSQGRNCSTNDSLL

Chain of KiSS-1 receptor (Homo sapiens) (Q969F8 whole entry, looked up): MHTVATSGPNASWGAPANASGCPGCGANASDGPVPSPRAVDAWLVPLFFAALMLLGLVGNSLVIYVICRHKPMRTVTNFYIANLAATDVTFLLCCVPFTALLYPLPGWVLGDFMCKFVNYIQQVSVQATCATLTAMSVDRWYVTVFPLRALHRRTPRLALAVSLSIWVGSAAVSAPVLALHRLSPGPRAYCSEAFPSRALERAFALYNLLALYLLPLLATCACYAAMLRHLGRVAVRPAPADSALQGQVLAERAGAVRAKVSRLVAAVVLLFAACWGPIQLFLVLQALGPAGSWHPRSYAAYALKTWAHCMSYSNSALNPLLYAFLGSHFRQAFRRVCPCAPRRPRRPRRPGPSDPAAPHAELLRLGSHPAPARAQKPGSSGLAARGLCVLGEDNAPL
Chain of D(2) dopamine receptor (Homo sapiens) (P14416 whole entry, looked up): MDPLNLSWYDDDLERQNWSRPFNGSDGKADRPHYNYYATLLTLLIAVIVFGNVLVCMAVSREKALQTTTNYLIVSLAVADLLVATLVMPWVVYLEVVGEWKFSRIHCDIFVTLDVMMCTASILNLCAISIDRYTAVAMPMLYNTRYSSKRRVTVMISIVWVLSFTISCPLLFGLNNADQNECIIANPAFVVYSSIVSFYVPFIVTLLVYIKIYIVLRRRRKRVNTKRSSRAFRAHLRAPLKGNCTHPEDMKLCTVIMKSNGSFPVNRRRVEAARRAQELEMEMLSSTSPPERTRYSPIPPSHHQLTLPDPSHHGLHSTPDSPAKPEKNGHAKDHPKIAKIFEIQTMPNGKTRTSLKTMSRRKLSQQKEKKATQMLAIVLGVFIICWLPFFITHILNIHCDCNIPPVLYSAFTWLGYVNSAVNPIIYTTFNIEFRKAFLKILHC
Chain of Muscarinic acetylcholine receptor M1 (Homo sapiens) (P11229 whole entry, looked up): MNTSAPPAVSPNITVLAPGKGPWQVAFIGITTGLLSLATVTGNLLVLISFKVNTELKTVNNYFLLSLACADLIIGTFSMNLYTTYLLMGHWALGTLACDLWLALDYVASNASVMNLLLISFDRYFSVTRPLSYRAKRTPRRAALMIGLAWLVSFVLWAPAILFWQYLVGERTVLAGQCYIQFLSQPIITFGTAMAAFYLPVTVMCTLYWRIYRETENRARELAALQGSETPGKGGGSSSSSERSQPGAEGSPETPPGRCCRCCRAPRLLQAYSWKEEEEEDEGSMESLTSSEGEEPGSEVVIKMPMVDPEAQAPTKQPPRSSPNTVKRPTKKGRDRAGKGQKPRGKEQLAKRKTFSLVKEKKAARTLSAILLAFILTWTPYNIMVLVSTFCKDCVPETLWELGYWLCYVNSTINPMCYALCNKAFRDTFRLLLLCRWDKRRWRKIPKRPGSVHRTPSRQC
Chain of Gonadotropin-releasing hormone receptor (Homo sapiens) (P30968 whole entry, looked up): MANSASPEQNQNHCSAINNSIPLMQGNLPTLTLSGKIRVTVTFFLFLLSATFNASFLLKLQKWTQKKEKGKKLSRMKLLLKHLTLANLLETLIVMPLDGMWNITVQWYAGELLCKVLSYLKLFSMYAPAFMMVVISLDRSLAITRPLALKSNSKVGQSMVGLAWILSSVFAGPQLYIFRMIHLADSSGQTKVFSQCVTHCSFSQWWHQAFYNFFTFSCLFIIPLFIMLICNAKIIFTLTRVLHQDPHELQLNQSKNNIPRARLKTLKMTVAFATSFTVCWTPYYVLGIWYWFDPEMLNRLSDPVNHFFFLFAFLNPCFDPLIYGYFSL
Chain of 5-hydroxytryptamine receptor 2A (Homo sapiens) (P28223 whole entry, looked up): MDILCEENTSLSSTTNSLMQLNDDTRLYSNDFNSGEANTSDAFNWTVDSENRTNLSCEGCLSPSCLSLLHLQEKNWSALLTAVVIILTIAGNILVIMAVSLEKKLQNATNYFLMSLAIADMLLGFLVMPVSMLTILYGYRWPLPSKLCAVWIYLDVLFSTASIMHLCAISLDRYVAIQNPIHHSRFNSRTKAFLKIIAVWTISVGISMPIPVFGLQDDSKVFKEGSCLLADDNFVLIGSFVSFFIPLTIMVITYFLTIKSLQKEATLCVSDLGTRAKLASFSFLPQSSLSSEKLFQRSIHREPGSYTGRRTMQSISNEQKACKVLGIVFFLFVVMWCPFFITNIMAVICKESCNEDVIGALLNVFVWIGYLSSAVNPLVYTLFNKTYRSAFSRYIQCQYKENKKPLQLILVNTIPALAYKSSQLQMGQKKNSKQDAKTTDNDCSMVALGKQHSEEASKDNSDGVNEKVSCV

On to `CC12CC3CC(C)(C1)CC(N)(C3)C2`, for which the Potency entry in test [1], in test [2], in test [3], in test [4], in test [5] and in test [6] was “inactive” throughout. Besides, the Potency entry in test [7], in [8], in test [9], in test [10], in test [11] and in test [12] was “inactive” throughout. Besides, the Potency entry in [13], in [14], in [15], in [16], in test [17] and in test [18] was “inactive” each time.
In the case of `c1ccc(CCc2ccccc2)cc1`, the Potency result in test [1], in test [2], in test [3], in [4], in test [5] and in test [6] was “inactive” in each case. Also, the Potency result in [7], in [8], in [9], in test [10], in test [11] and in test [12] was “inactive” throughout. The Potency entry in test [13], in test [14], in test [15], in test [16], in test [17] and in test [19] was “inactive” throughout. Further, the Potency result in test [18] is “inactive”.
As for `CC(C)C(=O)Nc1cccc(C2CN3CCSC3=N2)c1` (stereo not drawn), the Potency result in test [1], in test [2], in test [3], in [4], in test [5] and in test [6] was “inactive” in each case. Further, the Potency entry in test [7], in [8], in test [9], in [10], in [11] and in [12] was “inactive” in each case. Also, the Potency entry in test [13], in test [14], in test [15], in test [16], in test [17] and in test [19] was “inactive” each time. Besides, the Potency entry in [18] was “inactive”.
Turning to `CCC(C)CO` (stereo not drawn), the Potency entry in [1], in test [2], in test [3], in test [4], in test [5] and in test [6] was “inactive” throughout. Also, the Potency result in [7], in test [8], in [9], in test [10], in test [11] and in test [12] was “inactive” in each case. In addition, the Potency result in test [13], in test [14], in test [15], in test [16], in test [19] and in test [18] was “inactive” throughout.
As for `CC/C=C\CCOC(=O)C(C)C`, the Potency result in [1], in test [2], in test [3], in test [4], in test [5] and in test [6] was “inactive” each time. Also, the Potency entry in [7], in test [8], in test [9], in [10], in test [11] and in test [12] was “inactive” in each case. In addition, the Potency entry in test [13], in [14], in test [15], in test [16], in [20] and in test [19] was “inactive” throughout. The Potency result in [18] is “inactive”.
With `CCC(C)(C)C1CCC(OC)CC1` (stereo not drawn), the Potency result in test [1], in test [2], in test [3], in [4], in test [5] and in [6] was “inactive” each time. The Potency result in test [7], in test [8], in [9], in test [10], in test [11] and in test [12] was “inactive” in each case. Moreover, the Potency result in test [13], in test [14], in test [15], in test [16], in test [17] and in [18] was “inactive” in each case.
Take `CCCC[C@H]1CN(CC2CCOCC2)C(=O)OC12CCN(C1(C)CCN(C(=O)c3c(C)ncnc3C)CC1)CC2`: the Potency entry in [1], in test [2], in [3], in [4], in test [5] and in test [6] was “inactive” throughout. In addition, the Potency entry in [7], in [8], in test [9], in test [10], in test [11] and in test [12] was “inactive” each time. Further, the Potency entry in [13], in test [14], in test [15], in [16], in test [17] and in test [19] was “inactive” in each case. Moreover, the Potency entry in test [18] was “inactive”.
Regarding `CC(C[N+](C)(C)C)OC(N)=O` (stereo not drawn), the Potency result in [1], in [2], in test [4], in test [5], in test [6] and in test [7] was “inactive” each time. Further, the Potency result in [8], in test [9], in test [10], in [11], in test [12] and in test [13] was “inactive” each time. In addition, the Potency entry in [14], in test [16], in [20] and in test [18] was “inactive” each time. The Potency in [3] is 13.5 µM (active); in test [15], 2.39 µM (active).

The values above are taken from PubChem BioAssay (Tox21).
